We go through 8 sequences from paper PMC7862700, “An all-to-all approach to the identification of sequence-specific readers for epigenetic DNA modifications on cytosine”.

What all share (experiment): DAPPL (digital affinity profiling via proximity ligation, sequencing); 10 mM Tris-HCl pH 7.5, 50 mM NaCl, 1 mM DTT, 4% glycerol, room temperature, 30 min; GST-TFs on glutathione beads, 16-mer random dsDNA library, 0.1% formaldehyde crosslink after washing; high values mean tight binding
Common to all, as to conditions: protein: recombinant; tags: N-terminal GST; dsDNA, one strand shown

One experiment deals with T1, FLI1 (Homo sapiens, UniProt Q01543 1-452).
T1 sequence: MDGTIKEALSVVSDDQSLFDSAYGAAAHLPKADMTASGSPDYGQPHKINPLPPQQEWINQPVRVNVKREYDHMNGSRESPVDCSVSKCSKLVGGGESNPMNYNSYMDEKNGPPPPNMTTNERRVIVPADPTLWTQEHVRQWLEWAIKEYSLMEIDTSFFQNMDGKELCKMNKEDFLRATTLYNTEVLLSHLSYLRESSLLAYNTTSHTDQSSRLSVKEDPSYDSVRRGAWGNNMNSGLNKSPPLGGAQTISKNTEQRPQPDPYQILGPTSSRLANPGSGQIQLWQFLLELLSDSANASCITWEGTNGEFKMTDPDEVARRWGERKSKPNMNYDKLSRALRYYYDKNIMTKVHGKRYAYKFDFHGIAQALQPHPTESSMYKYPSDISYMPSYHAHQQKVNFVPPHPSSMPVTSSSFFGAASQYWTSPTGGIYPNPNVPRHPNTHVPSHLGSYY
A digest of the protocol:
(§1)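 Human transcription factors carrying a GST fusion were produced in yeast, bound to glutathione beads, tagged with DNA barcodes and pooled together with a tag-only sample. Each pool was held with 200 nmole of a random double-stranded 16-mer DNA library in Tris/NaCl/DTT/glycerol buffer for 30 min at room temperature, then washed, crosslinked in 0.1% formaldehyde, proximity-ligated with BsaI/T4 ligase (1 h, 37 °C), PCR-amplified and sequenced on an Illumina NextSeq500. Binding signal is the read frequency of each hexamer for a given factor divided by its frequency in the tag-only sample.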

A further experiment has as its target T2, ELK1 (Homo sapiens, UniProt P19419 1-428).
T2 sequence: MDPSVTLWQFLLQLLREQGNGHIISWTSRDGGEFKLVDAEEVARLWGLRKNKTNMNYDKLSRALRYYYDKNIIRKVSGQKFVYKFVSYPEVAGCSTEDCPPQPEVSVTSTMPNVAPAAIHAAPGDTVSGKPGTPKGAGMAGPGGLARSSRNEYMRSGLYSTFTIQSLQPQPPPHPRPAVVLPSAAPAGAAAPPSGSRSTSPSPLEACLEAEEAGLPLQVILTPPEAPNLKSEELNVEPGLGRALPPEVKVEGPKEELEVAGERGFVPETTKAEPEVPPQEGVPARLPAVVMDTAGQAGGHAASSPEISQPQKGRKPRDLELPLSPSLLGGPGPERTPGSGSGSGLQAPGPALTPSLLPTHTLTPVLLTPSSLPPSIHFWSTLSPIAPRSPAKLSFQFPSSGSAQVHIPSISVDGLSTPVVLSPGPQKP
Put shortly: as §1

The target of another experiment is T3, GABPA (Homo sapiens, UniProt Q06546 1-454).
T3 sequence: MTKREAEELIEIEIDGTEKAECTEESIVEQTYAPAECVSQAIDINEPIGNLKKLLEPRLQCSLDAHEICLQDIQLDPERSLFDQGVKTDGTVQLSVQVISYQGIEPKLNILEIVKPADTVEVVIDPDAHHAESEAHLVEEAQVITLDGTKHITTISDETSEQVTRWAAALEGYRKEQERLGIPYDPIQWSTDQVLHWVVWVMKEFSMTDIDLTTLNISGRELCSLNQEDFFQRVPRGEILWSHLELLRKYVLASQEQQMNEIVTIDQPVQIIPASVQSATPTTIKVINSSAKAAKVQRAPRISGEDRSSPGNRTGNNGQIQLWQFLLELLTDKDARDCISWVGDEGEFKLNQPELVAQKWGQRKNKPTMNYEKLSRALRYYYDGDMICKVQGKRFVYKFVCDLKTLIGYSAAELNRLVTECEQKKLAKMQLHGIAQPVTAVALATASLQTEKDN
Put shortly: as §1

A further experiment deals with T4, ERG (Homo sapiens, UniProt P11308 1-479).
T4 sequence: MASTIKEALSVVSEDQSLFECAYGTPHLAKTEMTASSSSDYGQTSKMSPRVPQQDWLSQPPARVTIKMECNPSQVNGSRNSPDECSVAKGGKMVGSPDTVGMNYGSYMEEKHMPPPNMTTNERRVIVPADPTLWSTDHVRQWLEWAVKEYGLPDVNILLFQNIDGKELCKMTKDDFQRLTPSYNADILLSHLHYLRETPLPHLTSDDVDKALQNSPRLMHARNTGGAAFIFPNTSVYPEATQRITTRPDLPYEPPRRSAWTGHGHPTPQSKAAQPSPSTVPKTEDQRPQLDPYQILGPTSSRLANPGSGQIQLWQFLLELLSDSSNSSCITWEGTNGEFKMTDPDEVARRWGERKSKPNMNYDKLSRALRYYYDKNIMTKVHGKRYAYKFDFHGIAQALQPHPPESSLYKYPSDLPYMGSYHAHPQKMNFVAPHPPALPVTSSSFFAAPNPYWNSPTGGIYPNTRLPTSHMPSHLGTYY
A digest of the protocol:
as §1

The next experiment deals with ELF1 (Homo sapiens, UniProt P32519 1-619). A digest of the protocol:
as §1

A further experiment concerns the target T5, EHF (Homo sapiens, UniProt Q9NZC4 1-300).
T5 sequence: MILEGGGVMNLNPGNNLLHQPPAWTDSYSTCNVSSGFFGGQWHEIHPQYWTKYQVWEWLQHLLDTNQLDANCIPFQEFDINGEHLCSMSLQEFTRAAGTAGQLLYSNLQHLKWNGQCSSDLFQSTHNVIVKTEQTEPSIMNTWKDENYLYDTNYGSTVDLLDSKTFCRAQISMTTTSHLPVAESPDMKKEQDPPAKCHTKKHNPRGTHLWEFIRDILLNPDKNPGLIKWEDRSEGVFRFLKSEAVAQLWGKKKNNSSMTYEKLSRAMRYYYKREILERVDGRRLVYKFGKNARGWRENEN
A digest of the protocol: as §1

A further experiment concerns the target SPI1 (Homo sapiens, UniProt P17947 1-270). A digest of the protocol:
as §1

The next experiment addresses SPIB (Homo sapiens, UniProt Q01892 1-262). Put shortly: as §1
For the next experiment, the target named is T6, ELK3 (Homo sapiens, UniProt P41970 1-407).
T6 sequence: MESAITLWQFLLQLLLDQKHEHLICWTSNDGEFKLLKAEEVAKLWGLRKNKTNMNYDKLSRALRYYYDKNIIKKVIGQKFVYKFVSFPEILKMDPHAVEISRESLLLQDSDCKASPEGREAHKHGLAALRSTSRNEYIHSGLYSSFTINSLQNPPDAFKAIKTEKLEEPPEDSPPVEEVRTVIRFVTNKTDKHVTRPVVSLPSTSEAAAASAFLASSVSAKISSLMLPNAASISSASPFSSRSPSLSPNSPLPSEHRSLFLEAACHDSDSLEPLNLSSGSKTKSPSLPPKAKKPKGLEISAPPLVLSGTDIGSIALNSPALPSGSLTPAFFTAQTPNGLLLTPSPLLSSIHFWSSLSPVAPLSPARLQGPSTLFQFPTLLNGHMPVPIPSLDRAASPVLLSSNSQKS
A digest of the protocol:
as §1

Sequence of ELF1 (P32519 whole entry): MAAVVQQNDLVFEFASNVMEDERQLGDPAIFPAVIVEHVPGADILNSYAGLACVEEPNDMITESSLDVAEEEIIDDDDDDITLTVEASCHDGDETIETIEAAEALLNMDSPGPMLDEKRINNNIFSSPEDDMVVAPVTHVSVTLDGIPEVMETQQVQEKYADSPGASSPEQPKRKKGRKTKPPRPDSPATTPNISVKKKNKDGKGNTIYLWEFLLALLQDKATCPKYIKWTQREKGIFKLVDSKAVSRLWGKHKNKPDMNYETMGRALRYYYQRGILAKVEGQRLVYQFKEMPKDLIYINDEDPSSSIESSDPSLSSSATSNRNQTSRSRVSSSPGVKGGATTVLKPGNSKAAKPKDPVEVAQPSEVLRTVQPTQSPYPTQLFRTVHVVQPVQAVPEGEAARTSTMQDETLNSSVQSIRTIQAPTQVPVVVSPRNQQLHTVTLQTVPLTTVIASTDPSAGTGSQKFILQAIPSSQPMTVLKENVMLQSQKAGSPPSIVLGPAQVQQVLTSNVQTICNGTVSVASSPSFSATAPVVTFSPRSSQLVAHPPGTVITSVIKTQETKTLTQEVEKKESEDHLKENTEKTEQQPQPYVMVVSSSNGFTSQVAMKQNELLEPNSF
Sequence of SPIB (Q01892 whole entry): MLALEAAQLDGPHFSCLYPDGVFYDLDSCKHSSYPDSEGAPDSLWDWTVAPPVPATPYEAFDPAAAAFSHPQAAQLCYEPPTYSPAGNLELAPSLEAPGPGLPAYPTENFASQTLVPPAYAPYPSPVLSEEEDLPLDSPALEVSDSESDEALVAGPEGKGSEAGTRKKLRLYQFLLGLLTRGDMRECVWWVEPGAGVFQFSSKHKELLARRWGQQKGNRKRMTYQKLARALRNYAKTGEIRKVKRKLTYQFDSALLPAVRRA

In the case of TCTAAT, the binding signal with FLI1 was 1.2 fold enrichment (6-mer frequency, TF over GST control); in the experiment with ELK1, 1.17 fold enrichment (6-mer frequency, TF over GST control); with GABPA it was 1.18 fold enrichment (6-mer frequency, TF over GST control); with ERG, 1.17 fold enrichment (6-mer frequency, TF over GST control); with ELF1, 1.14 fold enrichment (6-mer frequency, TF over GST control); with EHF it was 1.26 fold enrichment (6-mer frequency, TF over GST control). Further, the binding signal in the experiment with SPI1 was 1.19 fold enrichment (6-mer frequency, TF over GST control); with SPIB, 1.16 fold enrichment (6-mer frequency, TF over GST control); with ELK3 it was 1.21 fold enrichment (6-mer frequency, TF over GST control).

As for CATTTG, the binding signal in the experiment with FLI1 is 1.23 fold enrichment (6-mer frequency, TF over GST control); with ELK1 it was 1.32 fold enrichment (6-mer frequency, TF over GST control); in the experiment with GABPA it was 1.28 fold enrichment (6-mer frequency, TF over GST control); with ERG it was 1.21 fold enrichment (6-mer frequency, TF over GST control); with ELF1, 1.24 fold enrichment (6-mer frequency, TF over GST control); with EHF, 1.27 fold enrichment (6-mer frequency, TF over GST control). Also, the binding signal is 1.29 fold enrichment (6-mer frequency, TF over GST control) with SPI1; 1.28 fold enrichment (6-mer frequency, TF over GST control) with SPIB; 1.2 fold enrichment (6-mer frequency, TF over GST control) with ELK3.

For CACAAG, the binding signal with FLI1 was 1.2 fold enrichment (6-mer frequency, TF over GST control); with ELK1, 1.17 fold enrichment (6-mer frequency, TF over GST control); with GABPA it was 1.15 fold enrichment (6-mer frequency, TF over GST control); with ERG it was 1.09 fold enrichment (6-mer frequency, TF over GST control); with ELF1, 1.18 fold enrichment (6-mer frequency, TF over GST control); in the experiment with EHF it was 1.14 fold enrichment (6-mer frequency, TF over GST control). In addition, the binding signal with SPI1 was 1.12 fold enrichment (6-mer frequency, TF over GST control); with SPIB it was 1.13 fold enrichment (6-mer frequency, TF over GST control); in the experiment with ELK3 it was 1.16 fold enrichment (6-mer frequency, TF over GST control).

AACACT: the binding signal was 1.27 fold enrichment (6-mer frequency, TF over GST control) with FLI1; 1.38 fold enrichment (6-mer frequency, TF over GST control) in the experiment with ELK1; 1.32 fold enrichment (6-mer frequency, TF over GST control) with GABPA; 1.31 fold enrichment (6-mer frequency, TF over GST control) with ERG; 1.32 fold enrichment (6-mer frequency, TF over GST control) with ELF1; 1.35 fold enrichment (6-mer frequency, TF over GST control) with EHF. Besides, the binding signal with SPI1 is 1.36 fold enrichment (6-mer frequency, TF over GST control); in the experiment with SPIB it was 1.31 fold enrichment (6-mer frequency, TF over GST control); with ELK3, 1.23 fold enrichment (6-mer frequency, TF over GST control).

Take CTCACA: the binding signal with FLI1 is 1.29 fold enrichment (6-mer frequency, TF over GST control); with ELK1 it was 1.3 fold enrichment (6-mer frequency, TF over GST control); in the experiment with GABPA, 1.38 fold enrichment (6-mer frequency, TF over GST control); in the experiment with ERG, 1.34 fold enrichment (6-mer frequency, TF over GST control); with ELF1 it was 1.35 fold enrichment (6-mer frequency, TF over GST control); in the experiment with EHF, 1.42 fold enrichment (6-mer frequency, TF over GST control). The binding signal is 1.27 fold enrichment (6-mer frequency, TF over GST control) in the experiment with SPI1; 1.38 fold enrichment (6-mer frequency, TF over GST control) in the experiment with SPIB; 1.41 fold enrichment (6-mer frequency, TF over GST control) with ELK3.

Regarding CTTGGA, the binding signal with FLI1 is 1.28 fold enrichment (6-mer frequency, TF over GST control); in the experiment with ELK1 it was 1.15 fold enrichment (6-mer frequency, TF over GST control); with GABPA it was 1.16 fold enrichment (6-mer frequency, TF over GST control); with ERG, 1.17 fold enrichment (6-mer frequency, TF over GST control); in the experiment with ELF1, 1.27 fold enrichment (6-mer frequency, TF over GST control); with EHF, 1.13 fold enrichment (6-mer frequency, TF over GST control). The binding signal is 1.14 fold enrichment (6-mer frequency, TF over GST control) in the experiment with SPI1; 1.2 fold enrichment (6-mer frequency, TF over GST control) with SPIB; 1.17 fold enrichment (6-mer frequency, TF over GST control) with ELK3.

Regarding TATTTA, the binding signal with FLI1 was 1.48 fold enrichment (6-mer frequency, TF over GST control); with ELK1, 1.5 fold enrichment (6-mer frequency, TF over GST control); with GABPA, 1.39 fold enrichment (6-mer frequency, TF over GST control); in the experiment with ERG it was 1.38 fold enrichment (6-mer frequency, TF over GST control); in the experiment with ELF1, 1.42 fold enrichment (6-mer frequency, TF over GST control); with EHF, 1.43 fold enrichment (6-mer frequency, TF over GST control). Besides, the binding signal in the experiment with SPI1 was 1.46 fold enrichment (6-mer frequency, TF over GST control); in the experiment with SPIB, 1.39 fold enrichment (6-mer frequency, TF over GST control); with ELK3 it was 1.61 fold enrichment (6-mer frequency, TF over GST control).

For GAATTT, the binding signal with FLI1 is 1.21 fold enrichment (6-mer frequency, TF over GST control); with ELK1, 1.11 fold enrichment (6-mer frequency, TF over GST control); in the experiment with GABPA it was 1.21 fold enrichment (6-mer frequency, TF over GST control); in the experiment with ERG, 1.24 fold enrichment (6-mer frequency, TF over GST control); in the experiment with ELF1, 1.17 fold enrichment (6-mer frequency, TF over GST control); with EHF, 1.13 fold enrichment (6-mer frequency, TF over GST control). Also, the binding signal is 1.24 fold enrichment (6-mer frequency, TF over GST control) with SPI1; 1.28 fold enrichment (6-mer frequency, TF over GST control) with SPIB; 1.19 fold enrichment (6-mer frequency, TF over GST control) with ELK3.
